RecA intein inh: inhibitors of M. tuberculosis RecA intein splicing; P9WHJ3; actives 0.75% (n = 290,000); inhibition, % (no concentration beside the values); cell-free RecA intein splicing, fluorescence; AID 2221; in the data active means inhibition above about 30%; inconclusive means no clear call, values can overlap the other calls
Target sequence (P9WHJ3 whole entry, looked up): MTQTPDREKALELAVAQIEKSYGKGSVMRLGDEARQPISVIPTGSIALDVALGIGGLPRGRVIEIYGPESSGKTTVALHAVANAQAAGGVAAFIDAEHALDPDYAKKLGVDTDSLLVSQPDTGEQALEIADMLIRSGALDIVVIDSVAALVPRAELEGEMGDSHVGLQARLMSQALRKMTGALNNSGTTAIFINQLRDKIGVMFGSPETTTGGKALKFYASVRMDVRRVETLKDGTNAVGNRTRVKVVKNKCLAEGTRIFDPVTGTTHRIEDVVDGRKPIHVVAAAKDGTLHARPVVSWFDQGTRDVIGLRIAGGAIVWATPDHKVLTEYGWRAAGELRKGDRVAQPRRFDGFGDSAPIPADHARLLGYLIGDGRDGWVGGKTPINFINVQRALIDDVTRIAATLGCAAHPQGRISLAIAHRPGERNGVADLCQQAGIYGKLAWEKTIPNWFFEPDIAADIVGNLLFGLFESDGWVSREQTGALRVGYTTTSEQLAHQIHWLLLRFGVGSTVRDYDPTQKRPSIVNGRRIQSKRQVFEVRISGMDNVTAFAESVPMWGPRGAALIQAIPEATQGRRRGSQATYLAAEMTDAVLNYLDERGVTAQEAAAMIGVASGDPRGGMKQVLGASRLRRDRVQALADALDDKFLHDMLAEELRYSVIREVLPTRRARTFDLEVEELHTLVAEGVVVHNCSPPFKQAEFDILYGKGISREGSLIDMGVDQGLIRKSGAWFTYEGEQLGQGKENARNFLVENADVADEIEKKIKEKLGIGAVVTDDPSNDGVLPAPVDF
BJeLR viability: BJeLR cell viability loss; actives 0.17% (n = 300,000); inhibition, % (concentration not given with the values); AID 1554; BJeLR (HRASV12) viability, CellTiter-Glo ATP luminescence, 48 h; in the data active means inhibition above about 50%; inconclusive means no clear call, values can overlap the other calls
PrPC TRFRET: reduces human prion protein on the cell surface. cell surface PrPC, TR-FRET read-out. inhibition, % at 13.8 µM. actives 0.43% (n = 370,000); in the data active means inhibition above about 24%
PrP 5UTR inh: suppresses PrP 5' UTR mRNA reporter expression; cell-based PrP 5' UTR mRNA reporter, plate reader; inhibition, % (no concentration beside the values); actives 0.35% (n = 340,000); AID 488862; in the data active means inhibition above about 52%
SSB-PriA inh: inhibitors of Klebsiella pneumoniae PriA binding to SSB C-terminal tail; AID 1272365; AlphaScreen SSBct-PriA binding, biotinylated peptide; actives 0.6% (n = 430,000); inhibition, % at 33 µM; in the data active means inhibition mostly above about 37%, no sharp cut-off; inactive means mostly below about 20%
PfHsp40 yeast: rescue of PfHsp40-mediated yeast toxicity. growth rescue, % at 12.5 µM. S. cerevisiae expressing PfHsp40, growth rescue, ATP luminescence. actives 0.68% (n = 340,000). AID 504582; in the data active means growth rescue above about 28%, passing the limit was not always enough; inconclusive means no clear call, values can overlap the other calls;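 further: yeast W303a lacking pdr1 and pdr3 grown in galactose medium; growth measured after three days at 30 °C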
PrP 5UTR single: prion 5' UTR mRNA inhibition, cherry-pick retest. shares compounds with PrP 5UTR inh. actives 48% (n = 1,100). cell-based prion protein 5' UTR reporter, plate reader. inhibition, % at 2.5 µM; in the data active means inhibition above about 54%; inconclusive means no clear call, values can overlap the other calls
A number is an active result; 0 = inactive; ? = inconclusive; - = no result given. Shown are actives, neighbours in structure and some others; about 1.9% of the full set was active somewhere.

SMILES | RecA intein inh | BJeLR viability | PrPC TRFRET | PrP 5UTR inh | SSB-PriA inh | PfHsp40 yeast | PrP 5UTR single
COc1ccc(NC(=O)c2c(N)c(C(=O)c3cccs3)n3ccccc23)c(OC)c1 | - | - | - | - | 0 | - | -
Cc1cc(C(=O)COc2cccnc2[N+](=O)[O-])c(C)n1-c1ccccc1 | 0 | 0 | 0 | 58 | 0 | 0 | ?
Cc1cccc(N(NC(=O)C(C)(C)O)C(=O)c2ccccc2)c1 | 0 | 0 | 0 | 67 | 0 | 0 | 0
O=C(CSc1nnc(NC(=O)COc2ccc(Cl)cc2)s1)NCc1ccco1 | - | - | - | - | 0 | - | -
Cc1c(C(=O)OCCOC(C)C)[nH]c2c1C(=O)CC(c1ccco1)C2 (stereo unspecified) | 0 | 0 | - | 66 | 0 | 0 | 90
Cc1nn(-c2ccccc2Cl)c(Cl)c1/C=N/Nc1nc2ccccc2s1 | 0 | 0 | 0 | 87 | - | ? | 81
Cc1cc(Cl)ccc1NC(=S)N1CCN(Cc2ccccc2)CC1 | 0 | 0 | 0 | 51 | 0 | 0 | 0
CCOC(=O)C1(CC2CCCCO2)CCN(Cc2ccc(OC)cc2F)CC1 (stereo unspecified) | - | 0 | 0 | 80 | 0 | 0 | 0
CC1OC(OC2CC(O)C3(CO)C4C(O)CC5(C)C(C6=CC(=O)OC6)CCC5(O)C4CCC3(O)C2)C(O)C(O)C1O (stereo unspecified) | - | - | 0 | 91 | 0 | 0 | 93
O=C(N/N=C/c1cc2c(cc1Br)OCO2)c1cccnc1 | 0 | 0 | 0 | 62.2 | - | 0 | 0
Cc1[nH]nc2c1[C@@H](c1cccc3ccccc13)CC(=O)N2 | - | - | - | - | 0 | - | -
CC(=O)c1sc2c(c1OC(=O)c1ccc(Cl)cc1Cl)c(=O)n(-c1ccccc1)c(=S)n2-c1ccccc1 | 0 | 0 | 0 | 75.8 | 0 | 0 | 62.4
COc1cccc(NC(=O)C(=O)NC2CCCCCC2)c1 | - | - | - | - | 0 | - | -
Cc1[nH]nc2ccc(-c3cncc(OC[C@@H](N)Cc4c[nH]c5ccccc45)c3)cc12 | - | - | - | 95 | 0 | 0 | 91
CCOC(=O)C1C(OC(=O)c2ccccc2)CC2CCC1N2C (stereo unspecified) | - | - | 0 | 70 | 0 | 0 | 0
COc1ccccc1OCC(=O)Nc1ccc2c(c1)C(=O)N(CC1CCCO1)C2=O (stereo unspecified) | 0 | 0 | 0 | 0 | 0 | 0 | -
C(=NN1CCCCCC1)c1ccc2ccccc2n1 | - | - | 0 | 93.9 | 0 | 0 | 91.1
CC(=O)N1CC=C2C(C#N)=C(N)C(C#N)(C#N)C(CCc3ccccc3)C2C1 (stereo unspecified) | 0 | 0 | 0 | 0 | 0 | 0 | -
CCOC(=O)Cc1[nH]nc2c1C(c1ccsc1)C(C#N)=C(N)O2 (stereo unspecified) | 57 | 0 | 0 | 53 | 0 | 0 | 0
COc1cc(OC)cc(C(=O)/C=C2\Sc3ccccc3N2C)c1 | 0 | 0 | 0 | 0 | 0 | 0 | -
Clc1ccccc1/C=C/c1nc(-c2ccccn2)no1 | 0 | 0 | 0 | 55.4 | 0 | 0 | 60.5
Cc1c(C(=O)OCc2ccccc2)[nH]c2c1C(=O)CC(c1ccco1)C2 (stereo unspecified) | 0 | 0 | - | 62 | 0 | 0 | 87
CSC(=Nc1ccccc1)N=C(SCc1ccccc1)N(C)C | - | - | 0 | 73.6 | 0 | 0 | 0
O=C(CNCc1ccco1)Nc1ccc(N2CCCCCC2)cc1 | 0 | 0 | 0 | 83 | 0 | 0 | 0
CC(C)(C)NC(=O)CN(C(=O)CCN1CCCc2ccccc21)C(C)(C)C | 0 | 0 | 0 | 0 | 0 | ? | -
SMILES | RecA intein inh | BJeLR viability | PrPC TRFRET | PrP 5UTR inh | SSB-PriA inh | PfHsp40 yeast | PrP 5UTR single
COc1ccc(C(=O)Nc2ccc(C)cn2)c(OC)c1 | 0 | 0 | 0 | 78.8 | 0 | 0 | 75.1
NC(CCc1ccccc1)c1csc(NC(=O)NCCc2ccccc2)n1 (stereo unspecified) | - | - | 0 | - | - | - | -
CCc1nnc(NN=Cc2ccccc2F)n1N | - | - | - | - | 0 | - | -
CC1=C(N2CC2)C(=O)C(CO)=C(N2CC2)C1=O | - | - | 0 | 97.7 | 0 | 0 | 97.2
Cc1cccc2nc(-c3ccco3)c(Nc3ccccc3)n12 | 0 | 0 | 0 | 0 | 0 | 0 | -
CC(Oc1ccc(F)cc1)C(O)CCN(C)C (stereo unspecified) | 0 | 0 | 0 | 74 | 0 | 0 | 0
O=C(Nc1nc(-c2ccccn2)cs1)C1c2ccccc2Oc2ccccc21 | - | - | - | - | 0 | - | -
CC1CCN(C(=O)C2CCC(CNc3c(N4CCCCC4)c(=O)c3=O)CC2)CC1 (stereo unspecified) | 0 | 0 | 0 | 0 | 0 | 0 | -
O=C(CSc1nc(N2CCCCC2)nc2ccccc12)Nc1cccc(Br)c1 | - | - | - | - | 0 | - | -
CN(C)S(=O)(=O)NCc1cccc(Oc2ccccn2)c1 | - | - | - | - | 0 | - | -
